According to PubChem BioAssay AID1159580 (chemical genetic matrix, 2015):
The campaign covered roughly 5,500 compounds. About 2,000 (36%) were called active. Inconclusive results (about 18%) are left out. Rule as the data show it: active = normalized growth mostly below about 0.91 (no sharp cut-off); inconclusive = no clear call, values can overlap the other calls; inactive = mostly above about 0.92. The list shows a part of the results.

Assay: chemical genetic growth profiling, strain panel (AID 1159580);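 also: tested at 20 µM; growth read once vehicle control cultures reached saturation at 30 °C; 1 = growth at the plate median or of vehicle wells; lower values mean less growth of the strain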
Conditions: S. cerevisiae deletion strains, growth OD

Measured: normalized growth

COc1cc(NS(C)(=O)=O)ccc1Nc1c2ccccc2nc2ccccc12
inactive: locus YAL040C, strain CLN3, stronger effect = lower value 0.985 | locus YCL061C, strain MRC1 (second series), stronger effect = lower value 0.981 | locus YDR363W, strain ESC2, stronger effect = lower value 0.916 | locus YER002W, strain NOP16, stronger effect = lower value 0.989 | locus YGR078C, strain PAC10, stronger effect = lower value 0.985 | locus YGR229C, strain SMI1, stronger effect = lower value 0.955 | locus YNL128W, strain TEP1, stronger effect = lower value 1.02 | locus YNL175C, strain NOP13, stronger effect = lower value 1 | locus YNL197C, strain WHI3, stronger effect = lower value 0.967 | locus YNL224C, strain SQS1, stronger effect = lower value 0.98 | locus YNL322C, strain KRE1, stronger effect = lower value 0.965 | locus YOR083W, strain WHI5 (second series), stronger effect = lower value 0.975 | locus YPL055C, strain LGE1, stronger effect = lower value 0.902

COc1cc(NS(C)(=O)=O)ccc1Cc1c2ccccc2nc2ccccc12
active: locus YAL021C, strain ccr4, stronger effect = lower value 0.785 | locus YBR009C, strain hhf1, stronger effect = lower value 0.828 | locus YCL016C, strain dcc1, stronger effect = lower value 0.476 | locus YCL061C, strain MRC1, stronger effect = lower value 0.867 | locus YDL005C, strain med2, stronger effect = lower value 0.681 | locus YDR069C, strain doa4, stronger effect = lower value 0.842 | locus YER016W, strain bim1, stronger effect = lower value 0.909 | locus YFR010W, strain ubp6, stronger effect = lower value 0.877 | locus YJL092W, strain hpr5, stronger effect = lower value 0.712 | locus YJL115W, strain asf1, stronger effect = lower value 0.341 | locus YLR027C, strain aat2, stronger effect = lower value 0.916 | locus YLR221C, strain rsa3, stronger effect = lower value 0.899 | locus YLR320W, strain mms22, stronger effect = lower value 0.208 | locus YNL322C, strain KRE1 (second series), stronger effect = lower value 0.822 | locus YOR080W, strain dia2, stronger effect = lower value 0.494 | locus YOR290C, strain snf2, stronger effect = lower value 0.823
inactive: locus YAL026C, strain drs2, stronger effect = lower value 1 | locus YAL030W, strain snc1, stronger effect = lower value 0.971 | locus YBL061C, strain skt5, stronger effect = lower value 1.01 | locus YBR023C, strain chs3, stronger effect = lower value 0.988 | locus YBR171W, strain sec66, stronger effect = lower value 1.02 | locus YBR231C, strain swc5, stronger effect = lower value 0.969 | locus YBR279W, strain paf1, stronger effect = lower value 0.988 | locus YCL011C, strain gbp2, stronger effect = lower value 0.939 | locus YCL069W, strain vba3, stronger effect = lower value 1 | locus YCR088W, strain abp1, stronger effect = lower value 0.986 | locus YDL040C, strain nat1, stronger effect = lower value 0.994 | locus YDR001C, strain nth1, stronger effect = lower value 0.999 | locus YDR137W, strain rgp1, stronger effect = lower value 1.1 | locus YDR159W, strain sac3, stronger effect = lower value 0.947 | locus YDR195W, strain ref2 1.05 | locus YDR297W, strain sur2, stronger effect = lower value 0.96 | locus YDR334W, strain swr1, stronger effect = lower value 1.01 | locus YDR335W, strain msn5, stronger effect = lower value 0.993 | locus YDR392W, strain spt3, stronger effect = lower value 0.795 | locus YEL003W, strain gim4, stronger effect = lower value 0.966 | locus YEL037C, strain rad23, stronger effect = lower value 0.979 | locus YEL061C, strain CIN8 (second series), stronger effect = lower value 0.982 | locus YER015W, strain faa2, stronger effect = lower value 0.986 | locus YER111C, strain swi4, stronger effect = lower value 1.01 | locus YER155C, strain BEM2 (second series), stronger effect = lower value 0.885 | locus YGL167C, strain pmr1, stronger effect = lower value 1 | locus YGL173C, strain kem1, stronger effect = lower value 0.991 | locus YGL227W, strain vid30, stronger effect = lower value 0.994 | locus YGL240W, strain doc1, stronger effect = lower value 0.892 | locus YGL253W, strain hxk2, stronger effect = lower value 0.996 | locus YHR013C, strain ard1, stronger effect = lower value 0.874 | locus YHR027C, strain rpn1, stronger effect = lower value 0.978 | locus YHR030C, strain SLT2, stronger effect = lower value 0.974 | locus YHR079C, strain IRE1, stronger effect = lower value 0.946 | locus YHR142W, strain chs7, stronger effect = lower value 0.964 | locus YJL095W, strain BCK1 (second series), stronger effect = lower value 0.986 | locus YJL095W, strain BCK1, stronger effect = lower value 1 | locus YJL129C, strain trk1, stronger effect = lower value 0.933 | locus YJL154C, strain vps35, stronger effect = lower value 0.998 | locus YJL164C, strain tpk1, stronger effect = lower value 0.918 | locus YJL166W, strain qcr8, stronger effect = lower value 0.945 | locus YJR066W, strain TOR1, stronger effect = lower value 0.919 | locus YKL160W, strain elf1, stronger effect = lower value 0.985 | locus YKR026C, strain gcn3, stronger effect = lower value 0.998 | locus YKR091W, strain srl3, stronger effect = lower value 1 | locus YLL001W, strain dnm1, stronger effect = lower value 0.936 | locus YLL026W, stronger effect = lower value 0.977 | locus YLL041C, strain sdh2, stronger effect = lower value 0.99 | locus YLR113W, strain HOG1, stronger effect = lower value 0.971 | locus YLR258W, strain gsy2, stronger effect = lower value 0.969 | locus YLR262C, strain YPT6 (second series), stronger effect = lower value 1 | locus YLR342W, strain FKS1, stronger effect = lower value 0.927 | locus YLR357W, strain rsc2, stronger effect = lower value 0.987 | locus YLR370C, strain arc18, stronger effect = lower value 0.923 | locus YLR384C, strain iki3, stronger effect = lower value 0.994 | locus YML120C, strain ndi1, stronger effect = lower value 0.956 | locus YMR058W, strain fet3, stronger effect = lower value 0.949 | locus YMR125W, strain sto1, stronger effect = lower value 0.98 | locus YMR129W, stronger effect = lower value 0.984 | locus YMR205C, strain PFK2, stronger effect = lower value 0.947 | locus YMR231W, strain pep5, stronger effect = lower value 1 | locus YNL071W, strain lat1, stronger effect = lower value 0.987 | locus YNL183C, strain NPR1, stronger effect = lower value 0.952 | locus YNL209W, strain ssb2, stronger effect = lower value 0.986 | locus YNL248C, strain rpa49, stronger effect = lower value 0.945 | locus YNR049C, strain mso1, stronger effect = lower value 0.989 | locus YOR001W, strain rrp6, stronger effect = lower value 0.915 | locus YOR070C, strain gyp1, stronger effect = lower value 0.984 | locus YOR083W, strain WHI5, stronger effect = lower value 0.934 | locus YOR106W, strain vam3, stronger effect = lower value 0.926 | locus YOR231W, strain MKK1, stronger effect = lower value 1.01 | locus YOR265W, strain rbl2, stronger effect = lower value 0.985 | locus YOR270C, strain vph1, stronger effect = lower value 0.935 | locus YPL051W, strain arl3, stronger effect = lower value 0.992 | locus YPL078C, strain atp4, stronger effect = lower value 1.02 | locus YPL106C, strain sse1, stronger effect = lower value 1.02 | locus YPL240C, strain hsp82, stronger effect = lower value 0.991 | locus YPL256C, strain CLN2, stronger effect = lower value 0.944
